Growth data for seven compounds are collected here from PubChem BioAssay (NCI).

Test systems include NCI-H23 lung; NCI-H226 lung; NCI-H322M lung; HOP-62 NSCLC; NCI-H460 lung; HOP-92 NSCLC; NCI-H522 lung; A549/ATCC NSCLC; 786-0 renal; COLO 205 colon; DU-145 prostate; K-562 leukemia; MALME-3M melanoma; MDA-MB-231 breast; RXF 393 renal; SF-268 CNS; SF-295 CNS; SF-539 CNS; UACC-257 melanoma; M14 melanoma.
What all share (experiment): NCI-60 one-dose screen, 48 h (100 = growth as untreated, 0 = no growth, -100 = all killed)
Conditions in all cases: 10 µM unless noted

The structures appear in SMILES notation. This is part of a sample that, as a whole, favours compounds with a hit. Of some 83,000 tested, about 20% had one in any assay.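 Cell lines were cultured in 96-well plates, exposed to a single compound concentration, and assessed for percent growth 48 hours later.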 Unmarked numbers belong to inactive results. Active and inactive are the calls of the source. How the source made its calls: active means growth percent below 10; inactive means the rest.

Regarding `C=C1C(=O)O[C@H]2[C@H]1CC/C(COC(=O)CCSSCCC(=O)OC/C1=C/CC[C@@]3(C)O[C@H]3[C@H]3OC(=O)C(=C)[C@@H]3CC1)=C\CC[C@@]1(C)O[C@@H]21`, the growth in the assay on NCI-H23 lung was 26.4%; with NCI-H226 lung, 78.1%; with NCI-H322M lung, 94.6%; in the assay with HOP-62 NSCLC it was 72.3%; in the assay on NCI-H460 lung, 64%; in the assay on HOP-92 NSCLC it was -57.7% (active). Further, the growth in the assay on NCI-H522 lung is -79.8% (active); with A549/ATCC NSCLC, 60.8%; with 786-0 renal, -70.9% (active); with COLO 205 colon it was -72.5% (active); in the assay with DU-145 prostate, 10.7%; in the assay with K-562 leukemia, -1.59% (active). Besides, the growth with MALME-3M melanoma was -27.1% (active); with MDA-MB-231 breast it was -83.7% (active); in the assay with RXF 393 renal, -93.6% (active); in the assay with SF-268 CNS it was 24.8%; with SF-295 CNS it was 72.9%; in the assay on SF-539 CNS, -63.4% (active). In addition, the growth in the assay on UACC-257 melanoma is -7.74% (active); with M14 melanoma, -10.1% (active).
Consider `CCCCCCn1c(-c2ccc(C(=O)O/N=C(\N)c3ccc4ccccc4c3)cc2)nc(-c2ccccc2)c1-c1ccccc1`, for which the growth was 44.3% with NCI-H23 lung; 80.3% in the assay with NCI-H226 lung; 83.6% with NCI-H322M lung; 81.7% in the assay on HOP-62 NSCLC; 58.5% in the assay on NCI-H460 lung; 16% in the assay on HOP-92 NSCLC. For the same compound, the growth is 47.9% in the assay on NCI-H522 lung; -33.5% (active) with A549/ATCC NSCLC; 4.48% (active) in the assay on 786-0 renal; 77.2% in the assay on COLO 205 colon; 53.9% in the assay with DU-145 prostate; -8.77% (active) with K-562 leukemia. Moreover, the growth is 71.5% with MALME-3M melanoma; 64.4% in the assay with MDA-MB-231 breast; 35.1% in the assay on RXF 393 renal; 51.3% in the assay with SF-268 CNS; 70.1% in the assay with SF-295 CNS; 48.8% in the assay on SF-539 CNS. The values for the growth in the assay with UACC-257 melanoma and in the assay with M14 melanoma were 82.2% and 72.7%, respectively.
In the case of `Cc1ccc2c(n1)C(=O)C(Cl)=C(Nc1ccccc1C(C)C)C2=O`, the growth was 49.8% in the assay with NCI-H23 lung; 59.1% in the assay with NCI-H226 lung; 62.7% with NCI-H322M lung; 90.8% in the assay on HOP-62 NSCLC; 82.4% with NCI-H460 lung; 106% in the assay on HOP-92 NSCLC. The growth was 39.3% in the assay on NCI-H522 lung; 94.7% in the assay with A549/ATCC NSCLC; 91.2% in the assay on 786-0 renal; 116% in the assay with COLO 205 colon; 63.2% with DU-145 prostate; 12% in the assay with K-562 leukemia. Moreover, the growth with MALME-3M melanoma was 42.5%; with MDA-MB-231 breast it was 30.3%; in the assay with RXF 393 renal, 83.6%; in the assay on SF-268 CNS, 86.4%; in the assay with SF-295 CNS, 101%; with SF-539 CNS, 65.9%. The growth is 24.9% in the assay with UACC-257 melanoma and 63% in the assay with M14 melanoma.
As to `COc1ccc2[nH]c(-c3ccccc3)c(/C=C(\C#N)S(=O)(=O)c3ccccc3)c2c1`, the growth is 60% in the assay with NCI-H23 lung; 99.5% in the assay on NCI-H226 lung; 77.8% in the assay with NCI-H322M lung; 79.1% in the assay on HOP-62 NSCLC; 20% in the assay on NCI-H460 lung; 63.2% in the assay on HOP-92 NSCLC. The growth in the assay with NCI-H522 lung is 64.3%; with A549/ATCC NSCLC, 45.1%; with 786-0 renal, 69.1%; in the assay with COLO 205 colon, 46.6%; in the assay on DU-145 prostate, 70.1%; in the assay on K-562 leukemia it was 5.1% (active). Also, the growth with MALME-3M melanoma was 47.7%; in the assay with MDA-MB-231 breast it was 56.8%; in the assay on RXF 393 renal it was 57.5%; in the assay on SF-268 CNS, 72.2%; in the assay on SF-295 CNS, 43.2%; in the assay on SF-539 CNS it was 42.3%. Besides, the values for the growth with UACC-257 melanoma and with M14 melanoma were 78.6% and 42.7%, respectively.
Turning to `CN1CCN(c2ccc(-c3cc4c(Nc5ccc(F)c(Cl)c5)ncnn4c3)cn2)CC1`, the growth was 102% in the assay on NCI-H23 lung; 97.7% in the assay on NCI-H226 lung; 74.7% in the assay on NCI-H322M lung; 106% in the assay with HOP-62 NSCLC; 16.1% in the assay on NCI-H460 lung; 107% in the assay on HOP-92 NSCLC. Besides, the growth is 98.6% with NCI-H522 lung; 85.2% in the assay with A549/ATCC NSCLC; 100% in the assay on 786-0 renal; 105% with COLO 205 colon; 58.1% in the assay on DU-145 prostate; 11.7% in the assay on K-562 leukemia. The growth with MALME-3M melanoma was 50.3%; in the assay with MDA-MB-231 breast, 77.3%; with RXF 393 renal, 101%; with SF-268 CNS, 98.7%; in the assay with SF-295 CNS, 103%; with SF-539 CNS, 68%. Further, the growth with UACC-257 melanoma was 105%; in the assay on M14 melanoma it was 83.8%.
Regarding `Cc1nc2cnc(N)c(C#Cc3cncc(C(=O)Nc4ccc(CN5CCN(C)CC5)c(C(F)(F)F)c4)c3)c2nc1C`, the growth in the assay on NCI-H23 lung is -9.47% (active); in the assay with NCI-H226 lung it was 3.74% (active); in the assay on NCI-H322M lung it was -5.35% (active); with HOP-62 NSCLC, 11.9%; in the assay with NCI-H460 lung it was 4.26% (active); in the assay on HOP-92 NSCLC, -39% (active). Also, the growth with NCI-H522 lung is 4.74% (active); in the assay on A549/ATCC NSCLC, 2.19% (active); in the assay with 786-0 renal, 35%; in the assay with COLO 205 colon, -17.5% (active); in the assay on DU-145 prostate, 8.22% (active); in the assay on K-562 leukemia, 7.33% (active). Also, the growth with MALME-3M melanoma is -40.5% (active); in the assay on MDA-MB-231 breast it was -12.3% (active); in the assay on RXF 393 renal it was -68.3% (active); in the assay with SF-268 CNS it was 8% (active); with SF-295 CNS, 36%; in the assay with SF-539 CNS, -23.3% (active). Further, the values for the growth with UACC-257 melanoma and in the assay with M14 melanoma were -25.8% (active) and -55.6% (active), respectively.
As to `Cc1ccc(S(=O)(=O)Oc2ccc(NC(=O)c3ccc(Cl)cc3)cc2)cc1`, the growth is 102% in the assay with NCI-H23 lung; 109% with NCI-H226 lung; 91% in the assay on NCI-H322M lung; 91.1% in the assay on HOP-62 NSCLC; 103% in the assay with NCI-H460 lung; 102% with HOP-92 NSCLC. Moreover, the growth in the assay with NCI-H522 lung was 83.8%; in the assay with A549/ATCC NSCLC it was 95%; in the assay on 786-0 renal, 91.1%; in the assay with COLO 205 colon, 113%; in the assay with DU-145 prostate it was 105%; with K-562 leukemia it was 92.8%. For the same compound, the growth in the assay with MALME-3M melanoma was 100%; in the assay with MDA-MB-231 breast it was 97%; in the assay with RXF 393 renal, 115%; with SF-268 CNS, 94.4%; in the assay on SF-295 CNS it was 93.4%; in the assay with SF-539 CNS, 93.7%. Also, the growth was 111% with UACC-257 melanoma and 94.3% in the assay with M14 melanoma.
